Among the data in PubChem BioAssay (NCATS) are Potency values, retold here.

The target of assay [1] is Glutathione peroxidase 1 (Homo sapiens) (UniProt P07203). Description: Primary qHTS Assay for Inhibitors of Recombinant Selenoprotein Glutathione Peroxidase 1 (GPX1) (AID 1845191). Further: nearly all actives have a fitted effect of over 65% in size. In short, it runs like this:
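GR-coupled readout: NADPH consumption tracked by fluorescence, ex 340/em 450 nm, at t=0 and after 15 min at RT. Final mix 10 nM GPX1, 1 mM GSH, 0.5 mM CHP, 0.5 mM NADPH, 100 nM GR, 0.01% BSA, following 30 min enzyme–compound preincubation.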
In general terms: qHTS replaces the single test concentration by a dilution series.

In assay [2] the target is Phospholipid hydroperoxide glutathione peroxidase GPX4 (Homo sapiens) (UniProt P36969). The experiment in a line: Primary qHTS Assay for Inhibitors of Recombinant Selenoprotein Glutathione Peroxidase 4 (GPX4) (AID 1845192). Further: nearly all actives have a fitted effect of over 65% in size. Further: potency means the concentration at half of the fitted maximal effect. In short, it runs like this:
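Steps: GPX4 plus compound, 30 min RT; add GR/GSH/NADPH master mix; start with cumene hydroperoxide; read 340/450 nm fluorescence at 0 and 15 min. Finals were 200 nM GPX4, 1 mM GSH, 0.5 mM CHP, 0.5 mM NADPH, 100 nM GR.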

In assay [3] the target is Luciferin 4-monooxygenase (Photinus pyralis) (UniProt P08659). The experiment in a line: Primary firefly luciferase (FLuc) qHTS assay for identification of artifact compounds. (AID 1845220). Further: nearly all actives have a fitted effect of over 60% in size. Further: potency means the concentration at half of the fitted maximal effect. The essentials: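 D-luciferin and ATP (10 uM each, final) in Tris acetate buffer pH 7.6 were incubated with compounds for 15 min at room temperature. The reaction was started with 10 nM Photinus pyralis luciferase and luminescence read after 5 min. Percent inhibition was fitted to a 4-parameter Hill equation.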

The test system of assay [4] is Nanoluciferase (engineered Oplophorus gracilirostris luciferase). Description: Primary Nanoluciferase (NLuc) qHTS assay for identification of artifact compounds. (AID 1845222). Further: potency means the concentration at half of the fitted maximal effect. The essentials: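 Diluted conditioned medium from NLuc-expressing S16 cells treated with compounds for 15 min at room temperature, then Nano-Glo substrate added; luminescence read after 5 min. Percent inhibition versus no-enzyme and DMSO controls fitted to 4-parameter Hill equation.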

A short description of assay [5]: Primary redox qHTS assay for identification of artifact compounds. (AID 1845223). In short, it runs like this:
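Redox-cycling detection via DTT (250 uM final) oxidation coupled to Amplex Red (25 uM)/HRP (250 mU/mL) in HBSS. 15 min preincubation plus 30 min after DTT, room temperature. Ex/Em 525/598 nm; 4-parameter Hill fit against DMSO and 10 uM DA3003.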

Results filed as inconclusive are left out. Calls of active or inactive are those of the source. The call rests on the fitted dose curve; in most records, active means well fitted curve in the direction sought with a large enough effect; inconclusive means small, poorly fitted or top-dose-only effect, or another doubt; inactive means no such curve, though single readings can be large; an effect the other way counts as inactive or inconclusive.

Sequence of Phospholipid hydroperoxide glutathione peroxidase GPX4 (Homo sapiens) (P36969 whole entry, looked up): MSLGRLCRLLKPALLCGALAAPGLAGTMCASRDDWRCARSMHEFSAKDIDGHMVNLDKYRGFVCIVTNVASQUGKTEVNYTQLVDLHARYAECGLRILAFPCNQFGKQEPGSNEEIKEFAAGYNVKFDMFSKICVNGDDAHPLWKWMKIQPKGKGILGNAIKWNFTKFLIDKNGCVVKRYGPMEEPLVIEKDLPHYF
Sequence of Glutathione peroxidase 1 (Homo sapiens) (P07203 whole entry, looked up): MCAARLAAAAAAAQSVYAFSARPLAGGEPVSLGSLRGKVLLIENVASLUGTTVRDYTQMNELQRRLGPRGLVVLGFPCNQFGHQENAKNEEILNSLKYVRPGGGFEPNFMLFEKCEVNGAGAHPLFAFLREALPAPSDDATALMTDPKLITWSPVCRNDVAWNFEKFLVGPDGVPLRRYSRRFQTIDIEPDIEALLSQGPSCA

On to `N#Cc1cnc2c(Cl)cc(NCc3cn(CCN4CCCCCC4)nn3)cc2c1Nc1ccc(F)c(Cl)c1`, for which the Potency result in assay [1], in assay [2], in assay [3], in assay [4] and in assay [5] was “inactive” each time.
For `CC(O)C(C)n1ncn(-c2ccc(N3CCN(c4ccc(OCC5COC(Cn6cncn6)(c6ccc(Cl)cc6Cl)O5)cc4)CC3)cc2)c1=O` (stereo not given), the Potency entry in assay [1], in assay [2], in assay [3], in assay [4] and in assay [5] was “inactive” in each case.
`O=C(NS(=O)(=O)c1ccc(Br)s1)c1ccc(Cl)cc1Cl`: the Potency result in assay [1], in assay [2], in assay [3] and in assay [5] was “inactive” each time. The Potency in assay [4] was 6.75 µM (active).
`CC1(CO)CC(O)[C@]2(C(=O)O)CCC34CC3(C=CC3[C@]5(C)C(CC[C@]34C)C(C)(CO)[C@@H](O)[C@H](O)[C@@H]5O)C2C1` (stereo not given in full): the Potency result in assay [1], in assay [2], in assay [3], in assay [4] and in assay [5] was “inactive” in each case.
As for `O=C(NO)c1ccc(CC(=O)N(CCO)c2ccccc2)cc1`, the Potency result in assay [1], in assay [2], in assay [3], in assay [4] and in assay [5] was “inactive” each time.
On to `Cc1onc(-c2ccccc2)c1C(=O)N1CCN(c2ccc([N+](=O)[O-])cc2Cl)CC1`, for which the Potency result in assay [1], in assay [2], in assay [3], in assay [4] and in assay [5] was “inactive” throughout.
For `O=[N+]([O-])c1ccc(Oc2ccc3c(c2)CCC(c2ccccc2)O3)nc1` (stereo not given), the Potency entry in assay [1], in assay [2], in assay [3], in assay [4] and in assay [5] was “inactive” throughout.
Consider `CC1(CO)CC2C(O)C3=C(CC(C)(O)C2C1)C(=O)OC3` (stereo not given), for which the Potency result in assay [1], in assay [2], in assay [3], in assay [4] and in assay [5] was “inactive” in each case.
As for `C=C(C)[C@@H]1CC=C(COC(=O)NC(=O)c2ncn3c(=O)n(C)nnc23)CC1`, the Potency result in assay [1], in assay [2], in assay [3], in assay [4] and in assay [5] was “inactive” throughout.
As for `O=C1NC(=O)C(c2cnc3ccccn23)=C1c1cn2c3c(cc(F)cc13)CN(C(=O)N1CCCCC1)CC2`, the Potency result in assay [1], in assay [2], in assay [3], in assay [4] and in assay [5] was “inactive” each time.
Take `Clc1ncoc1-c1c[nH]c2ccccc12`: the Potency result in assay [1], in assay [2], in assay [3], in assay [4] and in assay [5] was “inactive” throughout.
Take `COc1ccccc1C(=O)Nc1cc2c(cc1N1CCCC1)n(C)c(=O)n2C`: the Potency entry in assay [1], in assay [2], in assay [3], in assay [4] and in assay [5] was “inactive” each time.
For `CC(C)c1cccc(C(C)C)c1NC(=O)Nc1ccc(Sc2ccc([N+](=O)[O-])cc2)cc1`, the Potency entry in assay [1], in assay [2], in assay [3], in assay [4] and in assay [5] was “inactive” each time.
`CN(C)CCN(Cc1ccccc1)C(=O)c1cc(-c2ccc(F)cc2)n2nc(C(C)(C)C)cc2n1`: the Potency entry in assay [1], in assay [2], in assay [3], in assay [4] and in assay [5] was “inactive” in each case.
On to `COC(C)(C)CCn1nc(Nc2c(C)cccc2C)c2cnc(Nc3ccc(OCCN4CCCC4)c(F)c3)nc21`, for which the Potency result in assay [1], in assay [2], in assay [3], in assay [4] and in assay [5] was “inactive” each time.
For `C=C(C(=O)O)[C@@H]1CC=C(CCC(C)=O)[C@@H](C)CC1`, the Potency entry in assay [1], in assay [2], in assay [3], in assay [4] and in assay [5] was “inactive” each time.
Take `Cc1c(NC(=O)c2cc3c(s2)CCCC3)cccc1-c1cn(C)c(=O)c(Nc2ccc(C3C(=O)N(C)CCN3C)cc2)n1` (stereo not given): the Potency entry in assay [1], in assay [2], in assay [4] and in assay [5] was “inactive” each time. In assay [3], the Potency is 4.78 µM (active).
With `COc1cc2nc(N3CCN(C(=O)c4ccco4)C4CCCCC43)nc(N)c2cc1OC` (stereo not given), the Potency entry in assay [1], in assay [3], in assay [4] and in assay [5] was “inactive” each time. Further, the Potency in assay [2] is 22.7 µM (active).
Turning to `CC[C@H](C(=O)Nc1ccccc1N1CCCC1)c1ccccc1`, the Potency entry in assay [1], in assay [2], in assay [3], in assay [4] and in assay [5] was “inactive” in each case.
Consider `O=C(Nc1cccc([N+](=O)[O-])c1)c1cccc(S(=O)(=O)N2CCCCCC2)c1`, for which the Potency entry in assay [1], in assay [2], in assay [3], in assay [4] and in assay [5] was “inactive” in each case.
Take `CCOc1ccc(CCNC(=O)c2cc3sc(Cl)cc3n2C)cc1OCC`: the Potency entry in assay [1], in assay [2], in assay [3], in assay [4] and in assay [5] was “inactive” each time.
For `C=C1C(=O)OC2CC(C)C(CCC(C)O)=CCC12` (stereo not given), the Potency result in assay [1], in assay [2], in assay [4] and in assay [5] was “inactive” each time. For the same compound, the Potency in assay [3] is 6.75 µM (active).
As to `CCOc1ccc(-n2c([C@@H](C)N(Cc3cccnc3)C(=O)Cc3ccc(OC(F)(F)F)cc3)nc3ncccc3c2=O)cc1`, the Potency result in assay [1], in assay [2], in assay [3], in assay [4] and in assay [5] was “inactive” in each case.
As for `Cc1cc(F)ccc1[C@H]1C[C@@H](N2CCN3C(=O)CC[C@H]3C2)CCN1C(=O)N(C)[C@H](C)c1cc(C(F)(F)F)cc(C(F)(F)F)c1`, the Potency entry in assay [1], in assay [2], in assay [3], in assay [4] and in assay [5] was “inactive” in each case.
For the compound `COc1cc2c(c(OC)c1CC=C(C)C)C[C@H](c1ccc(O)c(CC=C(C)C)c1O)CO2`, the Potency result in assay [1], in assay [2], in assay [3], in assay [4] and in assay [5] was “inactive” each time.
